# Source: PubChem BioAssay AID1508601 (ICCB-Longwood Screening Facility, Harvard Medical School, 2020)
# The campaign covered roughly 5,700 compounds. About 85 (1%) were called active. Rule as the data show it: active = p53-positive nuclei above about 36% (passing the limit was not always enough); inactive = the rest. The sample as a whole holds a higher share of actives than the screen did.
# Assays:
# [1] = p53 stabilisation in HPV-positive human cells, imaging, p53-positive nuclei imaging, 24 h, 48 h (AID 1508601); conditions: 24/48 h
# [2] = target: Cellular tumor antigen p53 (Homo sapiens) (UniProt P04637); assay: as above; conditions: 24/48 h, stronger effect = higher value
# Sequence of Cellular tumor antigen p53 (Homo sapiens) (P04637 whole entry, looked up): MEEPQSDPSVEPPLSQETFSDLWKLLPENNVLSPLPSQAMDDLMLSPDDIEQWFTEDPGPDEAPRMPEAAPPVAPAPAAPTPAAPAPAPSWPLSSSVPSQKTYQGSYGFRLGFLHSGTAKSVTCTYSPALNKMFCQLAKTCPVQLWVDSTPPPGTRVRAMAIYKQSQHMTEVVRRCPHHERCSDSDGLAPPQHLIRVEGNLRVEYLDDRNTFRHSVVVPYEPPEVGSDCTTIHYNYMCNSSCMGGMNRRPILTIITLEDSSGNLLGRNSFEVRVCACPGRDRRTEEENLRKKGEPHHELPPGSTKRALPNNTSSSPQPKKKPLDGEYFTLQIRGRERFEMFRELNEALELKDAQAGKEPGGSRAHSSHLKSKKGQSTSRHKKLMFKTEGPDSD
# [3] = measured here: cell number at 24 h, Library stock concentration: 3.33 mM
# [4] = measured here: cell number at 48 h, Library stock concentration: 3.33 mM
# [5] = Library stock concentration: 3.33 mM
# [6] = measured here: p53 positive nuclei at 24 h, Library stock concentration: 3.33 mM
# [7] = measured here: cell number at 24 h, Library stock concentration: 80 uM
# [8] = measured here: cell number at 24 h, Library stock concentration: 400 uM
# [9] = measured here: cell number at 24 h, Library stock concentration: 2 mM
# [10] = measured here: cell number at 24 h, Library stock concentration: 10 mM
# [11] = measured here: cell number at 48 h, Library stock concentration: 80 uM
# [12] = measured here: cell number at 48 h, Library stock concentration: 400 uM
# [13] = measured here: cell number at 48 h, Library stock concentration: 2 mM
# [14] = measured here: cell number at 48 h, Library stock concentration: 10 mM
# [15] = Library stock concentration: 80 uM
# [16] = Library stock concentration: 400 uM
# [17] = Library stock concentration: 2 mM
# [18] = Library stock concentration: 10 mM
# [19] = measured here: p53 positive nuclei at 24 h, Library stock concentration: 80 uM
# [20] = measured here: p53 positive nuclei at 24 h, Library stock concentration: 400 uM
# [21] = measured here: p53 positive nuclei at 24 h, Library stock concentration: 2 mM
# [22] = measured here: p53 positive nuclei at 24 h, Library stock concentration: 10 mM
# [23] = measured here: cell number at 24 h, concentration not given here
# [24] = measured here: cell number at 48 h, concentration not given here
# [25] = measured here: p53 positive nuclei at 24 h, concentration not given here
structure (smiles),measurement,setting,value
O=c1[nH]c2ccc(Cl)cc2c(NC2CN3CCC2CC3)c1-c1nc2ccccc2[nH]1 (stereo not drawn),"nuclei count, normalised",[1]; [3],52.7%
same,"nuclei count, normalised",[1]; [4],33.7%
same,"p53-positive nuclei, normalised",[2]; [5],34% (inactive)
same,"p53-positive nuclei, normalised",[2]; [6],8.33%
C[C@]12C=CC(=O)C=C1CC[C@@H]1[C@@H]2CC[C@]2(C)OC(=O)CC[C@@H]12,"nuclei count, normalised",[1]; [7],87.6%
same,"nuclei count, normalised",[1]; [8],90.3%
same,"nuclei count, normalised",[1]; [9],93%
same,"nuclei count, normalised",[1]; [10],89.5%
same,"nuclei count, normalised",[1]; [11],95.1%
same,"nuclei count, normalised",[1]; [12],95%
same,"nuclei count, normalised",[1]; [13],99.5%
same,"nuclei count, normalised",[1]; [14],97.4%
same,"p53-positive nuclei, normalised",[2]; [15],-0.0445% (inactive)
same,"p53-positive nuclei, normalised",[2]; [16],0.096% (inactive)
same,"p53-positive nuclei, normalised",[2]; [17],-0.0494% (inactive)
same,"p53-positive nuclei, normalised",[2]; [18],-0.00393% (inactive)
same,"p53-positive nuclei, normalised",[2]; [19],-0.0455%
same,"p53-positive nuclei, normalised",[2]; [20],0.101%
same,"p53-positive nuclei, normalised",[2]; [21],0.166%
same,"p53-positive nuclei, normalised",[2]; [22],-0.0487%
O=C1C(=O)c2cccc3cccc1c23,"nuclei count, normalised",[1]; [7],115%
same,"nuclei count, normalised",[1]; [8],118%
same,"nuclei count, normalised",[1]; [9],118%
same,"nuclei count, normalised",[1]; [10],109%
same,"nuclei count, normalised",[1]; [11],119%
same,"nuclei count, normalised",[1]; [12],112%
same,"nuclei count, normalised",[1]; [13],115%
same,"nuclei count, normalised",[1]; [14],115%
same,"p53-positive nuclei, normalised",[2]; [15],0.0597% (inactive)
same,"p53-positive nuclei, normalised",[2]; [16],0.0621% (inactive)
same,"p53-positive nuclei, normalised",[2]; [17],0.165% (inactive)
same,"p53-positive nuclei, normalised",[2]; [18],0.252% (inactive)
same,"p53-positive nuclei, normalised",[2]; [19],-0.0696%
same,"p53-positive nuclei, normalised",[2]; [20],-0.0154%
same,"p53-positive nuclei, normalised",[2]; [21],0.208%
same,"p53-positive nuclei, normalised",[2]; [22],0.327%
O=C1c2ccccc2C(=O)c2ccccc21,"nuclei count, normalised",[1]; [23],102%
same,"nuclei count, normalised",[1]; [24],96.8%
same,"p53-positive nuclei, normalised",[2]; concentration not given here,-0.00139% (inactive)
same,"p53-positive nuclei, normalised",[2]; [25],-0.102%
CC1=CC(=O)c2c(O)cccc2C1=O,"nuclei count, normalised","[1]; measured here: cell number at 24 h, Library stock concentration: 500 nM",119%
same,"nuclei count, normalised","[1]; measured here: cell number at 24 h, Library stock concentration: 1.5 uM",116%
same,"nuclei count, normalised","[1]; measured here: cell number at 24 h, Library stock concentration: 4.6 uM",126%
same,"nuclei count, normalised","[1]; measured here: cell number at 24 h, Library stock concentration: 13.7 uM",115%
same,"nuclei count, normalised","[1]; measured here: cell number at 24 h, Library stock concentration: 41 uM",118%
same,"nuclei count, normalised","[1]; measured here: cell number at 24 h, Library stock concentration: 123 uM",108%
same,"nuclei count, normalised","[1]; measured here: cell number at 24 h, Library stock concentration: 370 uM",94.6%
same,"nuclei count, normalised","[1]; measured here: cell number at 24 h, Library stock concentration: 1.111 mM",55.5%
same,"nuclei count, normalised","[1]; measured here: cell number at 24 h, Library stock concentration: 3.333 mM",48.6%
same,"nuclei count, normalised",[1]; [10],49%
same,"nuclei count, normalised","[1]; measured here: cell number at 48 h, Library stock concentration: 500 nM",113%
same,"nuclei count, normalised","[1]; measured here: cell number at 48 h, Library stock concentration: 1.5 uM",115%
same,"nuclei count, normalised","[1]; measured here: cell number at 48 h, Library stock concentration: 4.6 uM",120%
same,"nuclei count, normalised","[1]; measured here: cell number at 48 h, Library stock concentration: 13.7 uM",115%
same,"nuclei count, normalised","[1]; measured here: cell number at 48 h, Library stock concentration: 41 uM",118%
same,"nuclei count, normalised","[1]; measured here: cell number at 48 h, Library stock concentration: 123 uM",111%
same,"nuclei count, normalised","[1]; measured here: cell number at 48 h, Library stock concentration: 370 uM",102%
same,"nuclei count, normalised","[1]; measured here: cell number at 48 h, Library stock concentration: 1.111 mM",32.4%
same,"nuclei count, normalised","[1]; measured here: cell number at 48 h, Library stock concentration: 3.333 mM",31.9%
same,"nuclei count, normalised",[1]; [14],32.5%
same,"p53-positive nuclei, normalised",[2]; Library stock concentration: 500 nM,-0.129% (inactive)
same,"p53-positive nuclei, normalised",[2]; Library stock concentration: 1.5 uM,-0.0912% (inactive)
same,"p53-positive nuclei, normalised",[2]; Library stock concentration: 4.6 uM,0.131% (inactive)
same,"p53-positive nuclei, normalised",[2]; Library stock concentration: 13.7 uM,-0.0585% (inactive)
same,"p53-positive nuclei, normalised",[2]; Library stock concentration: 41 uM,-0.0569% (inactive)
same,"p53-positive nuclei, normalised",[2]; Library stock concentration: 123 uM,0.196% (inactive)
same,"p53-positive nuclei, normalised",[2]; Library stock concentration: 370 uM,-0.0821% (inactive)
same,"p53-positive nuclei, normalised",[2]; Library stock concentration: 1.111 mM,48.3% (active)
same,"p53-positive nuclei, normalised",[2]; Library stock concentration: 3.333 mM,2.14% (inactive)
same,"p53-positive nuclei, normalised",[2]; [18],-0.248% (inactive)
same,"p53-positive nuclei, normalised","[2]; measured here: p53 positive nuclei at 24 h, Library stock concentration: 500 nM",0.0252%
same,"p53-positive nuclei, normalised","[2]; measured here: p53 positive nuclei at 24 h, Library stock concentration: 1.5 uM",0.031%
same,"p53-positive nuclei, normalised","[2]; measured here: p53 positive nuclei at 24 h, Library stock concentration: 4.6 uM",-0.0368%
same,"p53-positive nuclei, normalised","[2]; measured here: p53 positive nuclei at 24 h, Library stock concentration: 13.7 uM",0.0863%
same,"p53-positive nuclei, normalised","[2]; measured here: p53 positive nuclei at 24 h, Library stock concentration: 41 uM",-0.027%
same,"p53-positive nuclei, normalised","[2]; measured here: p53 positive nuclei at 24 h, Library stock concentration: 123 uM",0.171%
same,"p53-positive nuclei, normalised","[2]; measured here: p53 positive nuclei at 24 h, Library stock concentration: 370 uM",0.0792%
same,"p53-positive nuclei, normalised","[2]; measured here: p53 positive nuclei at 24 h, Library stock concentration: 1.111 mM",61.6%
same,"p53-positive nuclei, normalised","[2]; measured here: p53 positive nuclei at 24 h, Library stock concentration: 3.333 mM",3.81%
same,"p53-positive nuclei, normalised",[2]; [22],-0.148%
C[C@]12NC(Cc3ccccc31)c1ccccc12,"nuclei count, normalised",[1]; [3],121%
same,"nuclei count, normalised",[1]; [4],112%
same,"p53-positive nuclei, normalised",[2]; [5],-0.107% (inactive)
same,"p53-positive nuclei, normalised",[2]; [6],-0.588%
CCCCC/C=C\C/C=C\C/C=C\C/C=C\CCCC(=O)NCCF,"nuclei count, normalised",[1]; [23],90.3%
same,"nuclei count, normalised",[1]; [24],90.8%
same,"p53-positive nuclei, normalised",[2]; concentration not given here,0.105% (inactive)
same,"p53-positive nuclei, normalised",[2]; [25],-0.0127%
